# Compounds with a hit are over-represented: about 8% of the library has one in this group of screens.
# KB-V1 cytotox: qHTS assay for MDR1-selective chemotherapeutics: Primary screen using the drug-selected MDR subline cells KB-V1; KB-V1 MDR cells viability, CellTiter-Glo, 72 h; Potency, µM (titrated, usually from 46.1 µM), usual class: cytotoxic; hit rate 3.4% among 400,000; also: % is scaled to controls: 0 for no effect and ±100 for the full control effect; nearly all actives have a fitted effect of over 60% in size
#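 Drug-selected KB-V1 cells, grown in DMEM lacking phenol red with 10% FBS, receive compound titrations; after three days at 37 degrees C, surviving cell ATP is quantified by CellTiter-Glo luminescence and responses normalized and curve-fitted.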
# HT1080-NT tox: qHTS for induction of synthetic lethality in tumor cells producing 2HG: qHTS for the HT-1080-NT fibrosarcoma cell line; HT-1080-NT fibrosarcoma viability, CellTiter-Glo ATP luminescence, 48 h; Potency, µM (series often up to 46.1 µM), for the others: top-dose activity, negative = less viability, actives largely listed as cytotoxic; hit rate 1.6% among 360,000; AID 686970, 2013;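 also: NT is the 2HG producing partner of a matched IDH1 knockdown line; 0% = DMSO-treated cells and -100% = media-only wells without cells; nearly all actives have a fitted effect of over 55% in size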
#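 750 cells/well, RPMI + 5% FBS; 2 h settle, compound pin-transfer, 48 h at 37 degrees C. CellTiter-Glo 10 min RT, luminescence. Normalized to DMSO and media-only wells.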
# KB-3-1 tox: qHTS assay for MDR1-selective chemotherapeutics: Primary screen using the parental adenocarcinoma cell KB-3-1. KB-3-1 viability, CellTiter-Glo ATP luminescence, 72 h. Potency, µM (doses to about 46.1 µM), most hits filed as cytotoxic. hit rate 1.4% among 400,000; also: % is scaled to controls: 0 for no effect and ±100 for the full control effect; nearly all actives have a fitted effect of over 60% in size
#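 Cells are dispensed, compounds pinned in, plates held at 37 °C for 72 h, then CellTiter-Glo is added and luminescence read after 10 minutes. Cell line: parental KB-3-1 in phenol-red-free DMEM, 10% FBS.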
# SW480 rerep: A quantitative high throughput screen for small molecules that induce DNA re-replication in SW480 colon adenocarcinoma cells; SW480 DNA re-replication, Hoechst DNA content imaging, 48 h; Potency, µM (top dose mostly 46.1 µM), for the others: at the top dose re-replication activation, usual class: activators; hit rate 1.8% among 340,000; AID 624297, 2012; also: % of control where 0% means no effect; nearly all actives have a fitted effect of over 55% in size
#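 First, 250 cells per well were seeded. Next, compound or vehicle (23 nL) was pinned in, plates sat 48 hr at 37 C. Finally Hoechst was added for 40 min before fluorescence scanning.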
# HT1080 IDH1KD tx: qHTS for induction of synthetic lethality in tumor cells producing 2HG: qHTS for the HT-1080-IDH1KD cell line | Potency, µM (titrated, usually from 46.1 µM), for the others: at the highest dose activity, negative = toxicity, actives largely listed as cytotoxic | hit rate 2% among 360,000 | HT-1080 IDH1 knockdown viability, ATP luminescence, 48 h | AID 686971, 2013;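 also: 0% = DMSO wells and -100% = cell-free medium wells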
#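 Knockdown cells (IDH1KD HT-1080) received compounds 2 h after plating at 750 cells/well and were kept 48 h at 37 °C in 5% FBS RPMI. A CellTiter-Glo luminescence read gave % activity for curve fitting.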
# MCF10A rerep: A quantitative high throughput screen for small molecules that induce DNA re-replication in MCF 10a normal breast cells; MCF 10A DNA re-replication, Hoechst nuclear intensity, 48 h; hit rate 2.9% among 350,000; Potency, µM (series often up to 46.1 µM), without a hit: at the highest dose activity, positive = re-replication, most hits filed as activators; AID 624296, 2012; also: % of control where 0% means no effect; nearly all actives have a fitted effect of over 50% in size
# * = called active by the depositor; i = inactive; ? = inconclusive; . = no result shown; [ ] = remark or other dose. Calls follow the shape of the dose curve; as a rule, active = well fitted curve in the direction sought with a large enough effect; inconclusive = small, poorly fitted or top-dose-only effect, or another doubt; inactive = no such curve, though single readings can be large; an effect the other way counts as inactive or inconclusive. Potency is read from the fitted curve at half-maximal effect.
SMILES,KB-V1 cytotox,HT1080-NT tox,KB-3-1 tox,SW480 rerep,HT1080 IDH1KD tx,MCF10A rerep
Cc1cc(C)n2ncc(C(=O)Nc3ccccc3)c2n1,?,.,i,.,.,.
Cc1ccc2nc(Cl)c3cc(C(=O)N4CCCC(C)C4)sc3c2c1 (centres undefined),i,.,i,.,.,.
Cc1cc([N+](=O)[O-])nn1CCCC(=O)Nc1cc(Oc2ccc(F)cc2)cc([N+](=O)[O-])c1,5.8µM*,12%,i,-2%,15%,-3%
Cc1ccc2nc(-c3ccc(NC(=O)C(C)Sc4nncs4)cc3)sc2c1 (centres undefined),12µM*,?,i,?,-17%,?
CCN(C(=O)C1CCN(S(=O)(=O)c2c(C)noc2/C=C/c2ccc(C)cc2)CC1)c1cccc(C)c1,i,.,i,.,.,.
Cc1cccc(C)c1NS(=O)(=O)c1ccc(NC(=O)c2ccc(Cl)c([N+](=O)[O-])c2)cc1,?,?,i,?,?,?
O=C(NNC1=C(C(=O)C(F)(F)F)CCC1)c1cccc(Cl)c1,?,?,?,?,23µM*,?
O=C(CC1Sc2ccccc2NC1=O)NNc1cccc(Cl)c1Cl (centres undefined),21µM*,?,i,?,?,20%
CCCCC(=O)OCC(=O)C1(O)Cc2c(O)c3c(c(O)c2C(OC2CC(NC(=O)C(F)(F)F)C(O)C(C)O2)C1)C(=O)c1c(OC)cccc1C3=O (centres undefined),i,23µM*,?,15%,8.2µM*,-13%
Cc1ccc2[nH]c(=O)c3cc(C(=O)N(C)c4ccc(Br)cc4)sc3c2c1,i,.,i,.,.,.
CCCN1CCC(=O)N(CCSc2ccc(OC)cc2)CC1,i,?,?,?,23µM*,?
CCOC(=O)CSc1nnc([C@H](Cc2ccccc2)NC(=O)OC(C)(C)C)o1,i,8%,i,1%,-21%,-4%
COc1ccc(-c2cc3c(=O)n(CC(=O)NCCCN4CCC(Cc5ccccc5)CC4)ncn3n2)cc1,i,?,21µM*,5.8µM*,?,-14%
COc1ccc(N2CCN(C(=O)c3nc(SC)ncc3Cl)CC2)cc1,i,.,i,.,.,.
CCN(CC)S(=O)(=O)c1ccc(N2C(=O)CC2(/C=C/c2ccccc2)C(=O)NC2CCCC2)cc1 (centres undefined),2.6µM*,0%,i,?,-8%,?
Cc1cc(C)cc(OCc2cc(=O)n3cc(C)sc3n2)c1,i,.,i,.,.,.
CCCCn1nnnc1NCc1cc(OC)c(OC)cc1OC,26µM*,4%,i,-1%,-3%,0%
CCOC(=O)[C@]12Cc3c(cc(OC)c(OC)c3OC)[C@H]1N(Cc1ccccc1)C(=O)c1cc(OC)ccc12,?,18µM*,4.6µM*,.,?,.
Cc1cc2c(cc1C)N[C@]1(C[C@H]3CCC(=O)N4CC[C@@H](C1)[C@@H]34)C(=Nc1ccccc1C)N2,i,.,i,.,.,.
CCC(=O)OCc1cnc(C)c2oc(=O)c(C(=O)Nc3ccc(CC)cc3)cc12,i,.,i,.,.,.
COc1ccc(NC(=O)c2cc3c(C)nn(-c4ccccc4)c3s2)c(OC)c1,i,.,i,.,.,.
COc1ccc(S(=O)(=O)Nc2ccccc2C(=O)Nc2nc(-c3ccc(F)cc3)cs2)cc1OC,15µM*,?,?,?,?,?
CCN1CCN(c2oc(-c3ccc(COc4ccccc4C)o3)nc2C#N)CC1,i,.,21µM*,.,.,.
COc1cccc(C2=NN(S(C)(=O)=O)C(c3cn(-c4ccccc4)nc3-c3cccs3)C2)c1 (centres undefined),i,.,i,.,.,.
CC(=O)Nc1ccc(CNc2nc(NC(C)C)nc3cc(-c4ccccc4)sc23)cc1,21µM*,?,?,.,?,.
SMILES,KB-V1 cytotox,HT1080-NT tox,KB-3-1 tox,SW480 rerep,HT1080 IDH1KD tx,MCF10A rerep
CCc1nnc(NC(=O)c2ccc(S(=O)(=O)N(C)c3ccccc3)cc2)o1,i,-30%,?,15µM*,?,7%
C#CCn1cc(/C=N/Nc2nc3ccccc3[nH]2)c2ccccc21,i,16µM*,i,?,?,?
CCCn1c(/C=C/c2ccco2)nc2ccccc21,?,6%,i,8%,-1%,?
O=C(N/N=C/C(Br)=C\c1ccccc1)c1cccs1,i,?,i,?,21µM*,98%
C=CC[n+]1c(-c2ccccc2)csc1NC(C)(C)C,i,1%,i,-2%,-4%,11%
O=c1cc(CN2CCN(C/C=C/c3ccccc3)CC2)c2cc(O)c(-c3ccccc3)cc2o1,i,6%,?,18µM*,16%,13%
O=C(c1ccc2c(c1)CCN2S(=O)(=O)c1ccc(Cl)cc1)N1CCN(c2ccc(F)cc2)CC1,?,.,i,.,.,.
Cn1c2c(c(O)c(-c3ccccc3)c1=O)C(=O)CC(C)(C)C2,i,?,i,3%,19%,2%
CC(C)n1cnc2cc(NC(=O)c3ccco3)ccc21,i,4%,i,2%,20%,1%
Cc1ccc(-c2nc(C=Nc3ccc(O)cc3)c(O)o2)cc1,?,?,i,5.8µM*,?,15µM*
S=C(Nc1ccccc1)N1CCN(C/C=C/c2ccccc2)CC1,i,-2%,i,-10%,-10%,1%
CCn1c(SCC#N)nc2ccccc2c1=O,i,-1%,i,?,-6%,-3%
Cc1nc(SCC(=O)N2CCOCC2)c2c(C)c(C)sc2n1,i,-4%,i,-9%,5%,4%
COc1ccc(C2Nc3ccccc3C(=O)N2NC(C)=O)cc1OC (centres undefined),i,4%,i,-33%,6%,?
C=CC(=O)Nc1cccc(Oc2cc(Cl)nc3[nH]ccc23)c1,18µM*,?,?,?,?,?
Cc1ccc(Cl)cc1N(C)C(=O)c1cc2c(Cl)nc3ccccc3c2s1,i,.,i,.,.,.
CCOc1cc(/C=C\[N+](=O)[O-])ccc1OCC(=O)N1CCOCC1,?,?,i,26%,18µM*,6.5µM*

# Source: PubChem BioAssay (National Center for Advancing Translational Sciences (NCATS))
